PubChem BioAssay (NCATS)
Inconclusive results are not listed. The list shows a part of the results. Where a call stands in place of a potency, no number is given. Calls of active or inactive are those of the source. Unless noted, the call rests on the fitted dose curve; in most records, active means well fitted curve in the direction sought with a large enough effect; inconclusive means small, poorly fitted or top-dose-only effect, or another doubt; inactive means no such curve, though single readings can be large; an effect the other way counts as inactive or inconclusive.

Tests used:
[1] = target: Ubiquitin carboxyl-terminal hydrolase 1 (Homo sapiens) (UniProt O94782); test: Inhibitors of USP1/UAF1: Pilot qHTS (AID 504865);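 further: rhodamine fluorescence freed from ubiquitin-rhodamine substrate followed over time; top concentration of the series differs between compounds; nearly all actives have a fitted effect of over 35% in size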
How it was run: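 Kinetic fluorescence assay: 1nM USP1/UAF1, 15 min compound preincubation, then 150nM Ub-Rho; 480/540 nm.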

[2] = S16 Schwann cell viability assay (CellTiter-Glo assay) (AID 624031);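 further: cellular ATP luminescence as a viability measure; nearly all actives have a fitted effect of over 70% in size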
How it was run: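 Native S16 rat Schwann cells in DMEM/10% FBS without phenol red were incubated overnight, then exposed to compounds for 24 h at 37 °C/5% CO2. Viability was read as ATP luminescence (CellTiter-Glo), normalized to no-cell wells and DMSO (0%).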

[3] = S16 Schwann cell PMP22 intronic element firefly luciferase assay (AID 624032); further: nearly all actives have a fitted effect of over 30% in size; further: potency means the concentration at half of the fitted maximal effect
How it was run: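 Rat S16 Schwann cells stably carrying a PMP22 intronic element-driven Fluc reporter were seeded overnight, then exposed to compounds for 24 h at 37 °C. Luminescence was normalized to PTC124 (positive control) and DMSO (0% activity).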

[4] = S16 Schwann cell PMP22 intronic element beta-lactamase assay (AID 624044; calls by dose curve; further: nearly all actives have a fitted effect of over 15% in size; further: potency means the concentration at half of the fitted maximal effect); details: S16 rat Schwann cells, PMP22 element beta-lactamase FRET, 24 h; ratio activity, negative = inhibition: at 38.3 µM (top of the series)
How it was run: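 Beta-lactamase reporter under a PMP22 intronic regulatory element in stable S16 rat Schwann cells; 24 h compound exposure. 460 nm blue signal normalized between DMSO (0%) and potassium clavulanate, with 535 nm FRET tracking viability; curves classed by r2 and response.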

[5] = test system: DFO2036; test: qHTS profiling for inhibitors of Plasmodium falciparum proliferation (AID 504749); further: nearly all actives have a fitted effect of over 60% in size; further: potency means the concentration at half of the fitted maximal effect; details: P. falciparum in erythrocytes, SYBR Green DNA, 72 h; series mostly up to 28.7 µM
How it was run: (§1)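 Quantitative HTS: compounds pinned into medium, infected erythrocytes added (0.3% parasitemia, 2.5% hematocrit), 72 h culture at 37 C under 5% CO2. Saponin/Triton lysis with SYBR Green I, overnight RT, then fluorescence read.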

[6] = test system: TAB109; test: as above; details: P. falciparum in erythrocytes, SYBR Green DNA, 72 h; series mostly up to 28.7 µM
How it was run: as §1

[7] = target: Tyrosyl-DNA phosphodiesterase 1 (Homo sapiens) (UniProt Q9NUW8); test: Confirmation Assay for Inhibitors of Tyrosyl-DNA Phosphodiesterase (TDP1) (AID 489007); details: recombinant human TDP1 enzymatic activity, dose-response; further: potency means the concentration at half of the fitted maximal effect; nearly all actives have a fitted effect of over 40% in size
How it was run: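 Compounds are preincubated 15 min at room temperature with 1 nM recombinant human Tdp1. The reaction starts on adding 15 nM FITC-phosphotyrosine DNA substrate, runs 5 min, and is detected by AlphaScreen beads after 10 min.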

[8] = Confirmation and Secondary Assay for Modulators of Hemoglobin Beta Chain Splicing at IVS2 654 locus (AID 910);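 further: per-well total GFP intensity by laser scanning cytometry after 2-day treatment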
How it was run: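 HeLa cells stably carrying EGFP interrupted by mutant beta-globin IVS2-654 intron (CMV-driven) were treated with compound for 2 days at 37C; corrected splicing was scored as total peak GFP intensity per well (488 nm excitation, 500-520 nm emission).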

[9] = Confirmation and Secondary Assay for Modulators of Hemoglobin Beta Chain Splicing at IVS2 705 locus (AID 930);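 further: HeLa cells stably expressing the EGFP-705 splicing reporter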
How it was run: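 HeLa cells stably carrying EGFP interrupted by mutant beta-globin IVS2-705 intron (CMV-driven) were seeded at 500 cells/well, treated next day with compound for 2 days at 37C; corrected splicing restores EGFP, read as total peak GFP intensity per well.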

[10] = target: Tumor susceptibility gene 101 protein (Homo sapiens) (UniProt Q99816); test: qHTS Assay for Iinhibitors of HIV-1 Budding by Blocking the Interaction of PTAP/TSG101: Hit Validation (AID 651600); further: nearly all actives have a fitted effect of over 70% in size
How it was run: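 Displacement of a FITC-labeled PTAP-motif peptide (50 nM) from the Tsg101 binding domain (10 uM) was monitored by fluorescence polarization after a 20 min room-temperature incubation.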

[11] = target: Phosphoglycerate kinase, glycosomal (Trypanosoma brucei brucei) (UniProt P07378); test: qHTS for inhibitors of Phosphogylcerate Kinase: Hit Validation Screen (AID 686980); details: TbPGK coupled GAPDH assay, Kinase-Glo luminescence; further: potency means the concentration at half of the fitted maximal effect; nearly all actives have a fitted effect of over 65% in size
How it was run: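 Recombinant glycosomal PGK reaction used 1,3-bisphosphoglycerate generated in-well by GAPDH (100nM final) in 100mM TEA pH 7.6, 5mM MgCl2, 0.01% Tween-20. After 60 minutes at room temperature, ATP was read by Kinase-Glo Plus luminescence end-point.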

[12] = target: DNA polymerase iota (Homo sapiens) (UniProt Q9UNA4); test: qHTS for Inhibitors of Polymerase Iota: Confirmatory Assay for Cherry-picked Compounds (AID 720496); details: Pol iota primer extension, TAMRA/BHQ fluorescence; further: potency means the concentration at half of the fitted maximal effect
How it was run: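 Kinetic fluorescence, 0 → 10 min, ex 525/em 598 nm. Pol iota 10 nM, 15 min RT preincubation with compound, then 50 nM (final) TAMRA/BHQ-2 primer-template substrate.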

[13] = target: Bifunctional 3'-5' exonuclease/ATP-dependent helicase WRN (Homo sapiens) (UniProt Q14191); test: qHTS for Inhibitors of WRN Helicase: Confirmatory Assay for Cherry-picked Compounds. (AID 720497); details: WRN helicase DNA unwinding, fluorescence kinetic; further: potency means the concentration at half of the fitted maximal effect; nearly all actives have a fitted effect of over 65% in size
How it was run: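 Helicase activity is tracked as a kinetic fluorescence signal (excitation 525 nm, emission 598 nm) after 100 nM forked duplex DNA and 2 mM ATP are added to 20 nM WRN that has been preincubated 15 min with compound at room temperature.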

Sequence of Tyrosyl-DNA phosphodiesterase 1 (Homo sapiens) (Q9NUW8 whole entry, looked up): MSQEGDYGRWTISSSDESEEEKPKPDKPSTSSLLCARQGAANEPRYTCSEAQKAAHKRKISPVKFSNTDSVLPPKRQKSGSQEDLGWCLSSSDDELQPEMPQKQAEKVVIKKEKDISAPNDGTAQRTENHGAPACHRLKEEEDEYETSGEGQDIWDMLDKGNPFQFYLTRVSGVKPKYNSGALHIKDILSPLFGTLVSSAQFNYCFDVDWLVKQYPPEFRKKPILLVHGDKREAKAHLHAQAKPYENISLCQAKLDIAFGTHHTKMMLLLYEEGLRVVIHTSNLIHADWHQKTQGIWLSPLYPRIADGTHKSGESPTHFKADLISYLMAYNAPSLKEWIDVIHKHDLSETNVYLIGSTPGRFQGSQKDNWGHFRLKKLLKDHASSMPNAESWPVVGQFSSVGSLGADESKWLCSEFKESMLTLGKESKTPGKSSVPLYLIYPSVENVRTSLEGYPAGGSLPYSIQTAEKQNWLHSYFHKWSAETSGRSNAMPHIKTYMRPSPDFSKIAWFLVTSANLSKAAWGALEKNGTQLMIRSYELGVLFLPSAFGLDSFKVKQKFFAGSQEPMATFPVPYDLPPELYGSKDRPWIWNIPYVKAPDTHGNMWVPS
Sequence of Ubiquitin carboxyl-terminal hydrolase 1 (Homo sapiens) (O94782 whole entry, looked up): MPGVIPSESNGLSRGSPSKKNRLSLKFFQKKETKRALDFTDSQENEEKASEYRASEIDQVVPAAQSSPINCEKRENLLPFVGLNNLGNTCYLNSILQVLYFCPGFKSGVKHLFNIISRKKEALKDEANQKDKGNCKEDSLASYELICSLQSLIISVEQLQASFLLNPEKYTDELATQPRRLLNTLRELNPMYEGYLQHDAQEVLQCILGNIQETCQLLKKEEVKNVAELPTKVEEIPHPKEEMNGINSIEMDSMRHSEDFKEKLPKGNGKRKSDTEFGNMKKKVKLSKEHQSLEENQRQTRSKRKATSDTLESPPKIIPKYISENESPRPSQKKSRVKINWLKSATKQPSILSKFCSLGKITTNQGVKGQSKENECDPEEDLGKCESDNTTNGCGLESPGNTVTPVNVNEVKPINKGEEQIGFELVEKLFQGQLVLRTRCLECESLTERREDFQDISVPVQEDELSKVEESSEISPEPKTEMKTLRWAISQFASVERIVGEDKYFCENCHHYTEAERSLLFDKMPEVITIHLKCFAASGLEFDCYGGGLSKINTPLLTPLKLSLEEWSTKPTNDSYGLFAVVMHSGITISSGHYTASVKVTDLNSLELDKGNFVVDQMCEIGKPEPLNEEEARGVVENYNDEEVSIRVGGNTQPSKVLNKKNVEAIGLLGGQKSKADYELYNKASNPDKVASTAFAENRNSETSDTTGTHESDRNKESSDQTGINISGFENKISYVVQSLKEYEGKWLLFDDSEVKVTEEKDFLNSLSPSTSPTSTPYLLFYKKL
Sequence of Tumor susceptibility gene 101 protein (Homo sapiens) (Q99816 whole entry, looked up, the tested form may be a part): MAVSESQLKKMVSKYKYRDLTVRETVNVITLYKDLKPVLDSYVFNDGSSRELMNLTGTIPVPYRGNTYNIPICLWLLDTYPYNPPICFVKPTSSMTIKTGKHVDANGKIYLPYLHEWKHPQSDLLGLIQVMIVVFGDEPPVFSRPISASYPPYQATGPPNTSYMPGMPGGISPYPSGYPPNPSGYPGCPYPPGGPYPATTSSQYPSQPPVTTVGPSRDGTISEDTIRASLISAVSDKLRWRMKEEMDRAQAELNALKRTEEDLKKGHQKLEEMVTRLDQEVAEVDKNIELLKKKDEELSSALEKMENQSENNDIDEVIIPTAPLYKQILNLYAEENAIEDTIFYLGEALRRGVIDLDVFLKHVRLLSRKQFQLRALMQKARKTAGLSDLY
Sequence of DNA polymerase iota (Homo sapiens) (Q9UNA4 whole entry, looked up): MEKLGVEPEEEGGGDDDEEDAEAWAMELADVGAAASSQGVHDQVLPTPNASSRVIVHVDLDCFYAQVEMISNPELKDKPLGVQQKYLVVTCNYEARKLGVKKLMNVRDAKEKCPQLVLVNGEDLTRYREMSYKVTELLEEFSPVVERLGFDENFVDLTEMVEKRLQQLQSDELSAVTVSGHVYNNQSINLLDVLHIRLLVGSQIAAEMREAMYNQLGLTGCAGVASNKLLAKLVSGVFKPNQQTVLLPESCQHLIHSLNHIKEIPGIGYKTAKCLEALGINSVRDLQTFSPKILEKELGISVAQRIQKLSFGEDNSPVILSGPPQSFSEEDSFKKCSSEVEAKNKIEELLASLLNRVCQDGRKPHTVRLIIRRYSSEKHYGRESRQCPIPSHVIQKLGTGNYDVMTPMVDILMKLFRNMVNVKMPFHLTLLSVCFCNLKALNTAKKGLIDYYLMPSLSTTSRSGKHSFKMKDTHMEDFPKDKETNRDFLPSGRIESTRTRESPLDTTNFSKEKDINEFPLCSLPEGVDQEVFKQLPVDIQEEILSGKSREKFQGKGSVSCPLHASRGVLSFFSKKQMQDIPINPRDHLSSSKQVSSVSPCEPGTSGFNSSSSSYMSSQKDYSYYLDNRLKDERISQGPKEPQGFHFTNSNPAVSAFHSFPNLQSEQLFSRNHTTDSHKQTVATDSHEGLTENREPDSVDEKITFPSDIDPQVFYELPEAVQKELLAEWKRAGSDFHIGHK
Sequence of Phosphoglycerate kinase, glycosomal (Trypanosoma brucei brucei) (P07378 whole entry, looked up): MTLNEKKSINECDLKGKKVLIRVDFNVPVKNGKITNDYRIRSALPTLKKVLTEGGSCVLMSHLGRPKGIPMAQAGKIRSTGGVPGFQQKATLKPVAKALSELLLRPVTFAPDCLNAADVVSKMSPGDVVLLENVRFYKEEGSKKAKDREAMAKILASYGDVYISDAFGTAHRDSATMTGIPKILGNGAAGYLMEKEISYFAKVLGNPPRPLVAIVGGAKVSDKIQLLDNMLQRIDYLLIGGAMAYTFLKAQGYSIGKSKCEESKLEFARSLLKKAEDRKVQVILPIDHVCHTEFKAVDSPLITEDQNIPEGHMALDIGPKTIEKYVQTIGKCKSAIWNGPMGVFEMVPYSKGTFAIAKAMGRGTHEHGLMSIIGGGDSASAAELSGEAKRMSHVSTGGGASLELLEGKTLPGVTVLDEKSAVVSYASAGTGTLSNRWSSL
Sequence of Bifunctional 3'-5' exonuclease/ATP-dependent helicase WRN (Homo sapiens) (Q14191 whole entry, looked up): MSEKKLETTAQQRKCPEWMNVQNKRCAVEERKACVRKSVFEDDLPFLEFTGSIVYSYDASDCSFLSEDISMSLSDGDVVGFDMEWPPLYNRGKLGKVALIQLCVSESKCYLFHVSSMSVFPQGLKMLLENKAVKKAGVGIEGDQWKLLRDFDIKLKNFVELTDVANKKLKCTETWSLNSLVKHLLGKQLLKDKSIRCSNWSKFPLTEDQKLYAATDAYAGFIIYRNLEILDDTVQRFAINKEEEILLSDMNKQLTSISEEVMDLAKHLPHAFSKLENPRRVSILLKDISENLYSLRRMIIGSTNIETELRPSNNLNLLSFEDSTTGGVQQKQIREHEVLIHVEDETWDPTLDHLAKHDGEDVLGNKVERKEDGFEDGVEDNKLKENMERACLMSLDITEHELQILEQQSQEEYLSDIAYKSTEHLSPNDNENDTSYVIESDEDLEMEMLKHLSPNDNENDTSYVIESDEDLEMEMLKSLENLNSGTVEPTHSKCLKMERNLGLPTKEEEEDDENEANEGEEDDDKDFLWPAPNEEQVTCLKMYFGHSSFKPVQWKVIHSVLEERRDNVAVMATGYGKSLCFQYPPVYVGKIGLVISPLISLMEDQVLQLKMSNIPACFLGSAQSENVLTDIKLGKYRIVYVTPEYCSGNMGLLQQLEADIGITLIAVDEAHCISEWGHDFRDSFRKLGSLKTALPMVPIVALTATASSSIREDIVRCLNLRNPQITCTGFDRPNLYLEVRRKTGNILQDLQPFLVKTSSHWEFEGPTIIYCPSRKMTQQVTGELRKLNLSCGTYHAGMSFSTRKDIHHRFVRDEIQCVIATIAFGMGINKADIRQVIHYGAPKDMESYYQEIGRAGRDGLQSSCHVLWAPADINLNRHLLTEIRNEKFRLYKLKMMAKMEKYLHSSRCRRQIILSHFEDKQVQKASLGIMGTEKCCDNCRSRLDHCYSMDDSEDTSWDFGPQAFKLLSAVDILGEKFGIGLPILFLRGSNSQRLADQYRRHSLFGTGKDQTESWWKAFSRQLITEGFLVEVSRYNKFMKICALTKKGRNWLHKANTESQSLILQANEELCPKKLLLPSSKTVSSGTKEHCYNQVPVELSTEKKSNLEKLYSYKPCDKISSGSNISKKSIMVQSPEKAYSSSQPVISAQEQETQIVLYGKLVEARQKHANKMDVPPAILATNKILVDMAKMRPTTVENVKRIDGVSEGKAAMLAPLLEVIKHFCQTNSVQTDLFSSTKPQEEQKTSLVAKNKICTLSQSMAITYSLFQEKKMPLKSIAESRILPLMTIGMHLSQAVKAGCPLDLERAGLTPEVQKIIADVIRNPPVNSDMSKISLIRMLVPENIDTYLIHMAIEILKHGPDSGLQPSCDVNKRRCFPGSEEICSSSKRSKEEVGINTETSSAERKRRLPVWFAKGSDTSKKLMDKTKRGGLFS

## CO[C@H]1OC2O[C@@]3(C)CC[C@H]4[C@H](C)CC[C@@H]([C@H]1C)[C@@]24OO3 (some centres not stated)
[1]
  Potency: inactive
[2]
  Potency: inactive
[3]
  Potency: 3.22 µM (active)
[4]
  Potency: inactive
[5]
  Potency: 0.0158 µM (active)
[6]
  Potency: 0.0126 µM (active)

## CNC1C(O)C(OC2C(N)CC(N)C(OC3OC(CN)=CCC3N)C2O)OCC1(C)O (configuration not stated)
[1]
  Potency: inactive
[2]
  Potency: inactive
[3]
  Potency: inactive
[5]
  Potency: inactive
[6]
  Potency: inactive

## O=c1c2nc(Br)n([C@@H]3O[C@@H]4CO[P@@](O)(=S)O[C@H]4[C@H]3O)c2nc2[nH]c(-c3ccccc3)cn12
[7]
  Potency: 12.6 µM (active)

## C=CCCN(Cc1ccccc1)S(=O)(=O)c1ccccc1Br
[7]
  Potency: 56.2 µM (active)

## COc1ccc(-n2c(NC(=O)c3ccc(Br)o3)c(C#N)c3nc4ccccc4nc32)cc1
[7]
  Potency: 100 µM (active)

## CCOC(=O)c1sc2nc3c(SCCC(=O)O)cc(C(=O)c4cc(OC)ccc4O)cn3c(=O)c2c1C
[7]
  Potency: 2.82 µM (active)

## Cc1ccc(-c2nc3c(c(SCC(=O)Nc4cccc(C(=O)O)c4)n2)Cc2cccc(C)c2O3)cc1
[7]
  Potency: 4.08 µM (active)

## c1ccc(N2N=C(c3cccs3)CC2c2ccco2)cc1 (configuration not stated)
[7]
  Potency: 112 µM (active)

## CCC(=O)c1ccc(CCCCCC(=O)O)s1
[7]
  Potency: 31.6 µM (active)

## O=C(N/N=C/c1cccc(Br)c1)c1ccc(Br)cc1
[7]
  Potency: 50.1 µM (active)

## O=C(O)c1cccc(-n2cccc2/C=C2\SC(=O)N(Cc3ccccc3F)C2=O)c1
[7]
  Potency: 11.2 µM (active)

## Cn1c(-n2cccc2)c(-c2c(-c3ccccc3)[nH]c3c2c(=O)[nH]c(=O)n3C)c(=O)[nH]c1=O
[7]
  Potency: 100 µM (active)

## CCCCCc1nnc(NC(=O)Cc2cccs2)s1
[7]
  Potency: 25.1 µM (active)

## CC(=O)OCC1=C(C(=O)O)N2C(=O)C(NC(=O)CSc3ccncc3)[C@@H]2SC1 (some centres not stated)
[8]
  Potency: inactive
[9]
  Potency: inactive
[7]
  Potency: 14.1 µM (active)
[1]
  Potency: inactive

## CC(=O)c1ccc(S(=O)(=O)N2Cc3ccccc3CC2C(=O)O)cc1 (configuration not stated)
[7]
  Potency: 15.8 µM (active)

## CCOC(=O)N1CCC(N2Cc3cccc(C(=O)NCc4ccc5c(c4)OCO5)c3C2=O)CC1
[7]
  Potency: 15.8 µM (active)

## CC(=O)Nc1ccc2nc3c(=O)[nH]c(=O)[nH]c3nc2c1
[7]
  Potency: 4.47 µM (active)
[10]
  Potency: inactive

## O=C1CC[C@H](C(=O)N[C@@H]2C[C@H]2c2ccccc2)N1
[1]
  Potency: inactive
[2]
  Potency: inactive
[3]
  Potency: inactive
[4]
  Potency: inactive
[5]
  Potency: inactive
[6]
  Potency: inactive

## OC[C@@H]1[C@@H](c2ccccc2)C(c2cccc(Cl)c2)=NN1c1ccccc1
[7]
  Potency: 10 µM (active)

## COc1ccc2cc3cc(C(=O)NCc4cccs4)oc3nc2c1
[7]
  Potency: 25.1 µM (active)

## COc1ccccc1C1CN(c2ccccc2)N=C1c1cccs1 (configuration not stated)
[7]
  Potency: 25.1 µM (active)

## CCOC(=O)c1sc(NC(=O)C2CC=CCC2C(=O)O)nc1C (configuration not stated)
[7]
  Potency: 39.8 µM (active)

## CCCC[C@H](O)c1ccccc1
[1]
  Potency: inactive
[2]
  Potency: inactive
[3]
  Potency: inactive
[4]
  Potency: inactive
[5]
  Potency: inactive
[6]
  Potency: inactive

## CC1=NN(c2ccc(Cl)c(C(=O)O)c2)C(=O)/C1=C\c1ccc(-c2ccc(C(=O)O)cc2)o1
[7]
  Potency: 14.1 µM (active)

## COc1ccc(S(=O)(=O)NCc2cccs2)cc1
[7]
  Potency: 112 µM (active)

## C[C@@H]1C(SC2Cn3cnc[n+]3C2)=C(C(=O)[O-])N2C(=O)[C@H]([C@@H](C)O)[C@@H]12 (some centres not stated)
[1]
  Potency: inactive
[2]
  Potency: inactive
[3]
  Potency: inactive
[5]
  Potency: inactive
[6]
  Potency: inactive

## Cc1ccccc1Nc1cccc2nonc12
[7]
  Potency: 100 µM (active)

## COc1ccc(-c2nc3c(c(SCC(=O)Nc4ccc(C(=O)O)cc4)n2)Cc2ccccc2O3)cc1
[7]
  Potency: 1.62 µM (active)
[11]
  Potency: 3.26 µM (active)
[12]
  Potency: 4.23 µM (active)
[13]
  Potency: 7.64 µM (active)

## CC(c1ncncc1F)[C@](O)(Cn1cncn1)c1ccc(F)cc1F (some centres not stated)
[2]
  Potency: inactive
[3]
  Potency: inactive
[4]
  Potency: inactive
[5]
  Potency: inactive
[6]
  Potency: inactive

## CN1[C@@H]2CC[C@@H]1CC(OC(=O)[C@H](CO)c1ccccc1)C2 (some centres not stated)
[2]
  Potency: inactive
[3]
  Potency: inactive
[4]
  Potency: inactive
[5]
  Potency: inactive
[6]
  Potency: inactive

## CC1(C)OC[C@@H]2O[C@@]3(C(=O)O)OC(C)(C)O[C@@H]3[C@@H]2O1
[1]
  Potency: inactive
[2]
  Potency: inactive
[3]
  Potency: inactive
[4]
  Potency: inactive
[5]
  Potency: inactive
[6]
  Potency: inactive

## CC(=O)NC1[C@H](O)C[C@@](O)(C(=O)O)O[C@H]1[C@H](O)[C@H](O)CO (some centres not stated)
[1]
  Potency: inactive
[2]
  Potency: inactive
[3]
  Potency: inactive
[4]
  Potency: inactive
[5]
  Potency: inactive
[6]
  Potency: inactive

## CC(C)(C)C(=O)OCC(=O)C1CCC2C3CCC4=CC(=O)CCC4(C)C3CCC12C (configuration not stated)
[1]
  Potency: inactive
[4]
  Potency: inactive
[5]
  Potency: inactive
[6]
  Potency: inactive

## CC1(C)C2CC[C@]1(C)[C@@H](O)C2
[1]
  Potency: inactive
[2]
  Potency: inactive
[4]
  Potency: inactive
[5]
  Potency: inactive
[6]
  Potency: inactive

## CC[C@@]1(O)C[C@H](O[C@H]2C[C@@H](N(C)C)[C@@H](O[C@H]3C[C@@H](O)[C@@H](O[C@H]4CCC(=O)[C@@H](C)O4)[C@@H](C)O3)[C@@H](C)O2)c2c(cc3c(c2O)C(=O)c2c(O)cccc2C3=O)[C@H]1C(=O)OC
[4]
  Potency: 0.199 µM (active)
[5]
  Potency: 0.178 µM (active)
[6]
  Potency: 0.224 µM (active)

## O=[N+]([O-])O[C@H]1CO[C@H]2[C@@H]1OC[C@H]2O
[2]
  Potency: inactive
[3]
  Potency: inactive
[4]
  Potency: inactive
[5]
  Potency: inactive
[6]
  Potency: inactive
